# An excerpt weighted towards active compounds, which were near 17% of everything screened.
# DT40 TDP1 no CPT: qHTS for Inhibitors of human tyrosyl-DNA phosphodiesterase 1 (TDP1): qHTS in cells in absence of CPT; DT40 Tdp1-/- hTDP1 cells, no CPT, ATP luminescence, 48 h; AID 686978, 2013; 420,000 tested, 15% active; Potency, µM (highest dose often 46.2 µM), inactives show top-dose activity change, negative = growth inhibition, usual class: inhibitors; further: on the % scale 0 is the no-effect control and ±100 the full control effect; nearly all actives have a fitted effect of over 55% in size
#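 Chicken DT40 Tdp1-/- cells complemented with human TDP1, screened without camptothecin (DMSO vehicle only), 400 cells/well. Compounds pin-transferred, cells incubated at 37 °C for at least 48 hr. Growth read as ATP-dependent luminescence (CellTiter-Glo, 30 min at RT).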
# HepG2 viability: HepG2 cytotoxicity, counter-screen for TGF-b inhibitors; HepG2 CAGA-GFP viability, ATP luminescence, 18 h; Potency, µM (doses to about 46.1 µM), without a hit: at the highest dose activity change, negative = cytotoxicity, usual class: cytotoxic; 410,000 tested, 0.76% active
#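 HepG2 CAGA-GFP cells (1000/well, DMEM with 1% FBS) received compound, then TGF-beta at 500 pg/mL final, and were incubated 18 hours at 37 degrees C. Viability was read by CellTiter-Glo luminescence. Media-only wells were set as complete cell-killing and DMSO as no toxicity.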
# HT1080NT lethal: kills 2HG-producing HT-1080-NT fibrosarcoma cells. 360,000 tested, 1.6% active. HT-1080-NT fibrosarcoma viability, CellTiter-Glo ATP luminescence, 48 h. AID 686970. Potency, µM (series often up to 46.1 µM), for inactives: at the highest dose activity, negative = less viability, actives largely listed as cytotoxic;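 further: NT is the 2HG producing partner of a matched IDH1 knockdown line; 0% = DMSO-treated cells and -100% = media-only wells without cells; nearly all actives have a fitted effect of over 55% in size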
#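 Toxicity toward the 2HG-producing NT line was scored as %Activity, normalised to DMSO and no-cell wells, from CellTiter-Glo luminescence after 48 hours' treatment.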
# DT40 TDP1 CPT: growth inhibition of DT40 Tdp1-/-;hTDP1 cells with camptothecin (screen for TDP1 inhibitors) | chicken DT40 Tdp1-/-;hTDP1 cells + 20 nM CPT, ATP luminescence, 48 h | Potency, µM (series often up to 46.2 µM), without a hit: at the highest dose activity change, negative = growth inhibition, most hits filed as inhibitors | 420,000 tested, 12% active; further: on the % scale 0 is the no-effect control and ±100 the full control effect; nearly all actives have a fitted effect of over 55% in size
#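 Cell growth measured by CellTiter-Glo luminescence after a minimum 48 h, 37 C compound exposure with 20 nM CPT in Tdp1-knockout DT40 cells stably expressing hTDP1, seeded 400/well; qHTS titration format.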
# TGFb inhibitor: TGF-b pathway inhibition. AID 588855. HepG2 CAGA-GFP TGF-b/SMAD3 reporter, GFP fluorescence, 18 h; TGF-beta stimulated, 500 pg/mL final. 410,000 tested, 1.2% active. Potency, µM (titrated, usually from 46.1 µM), without a hit: at the highest dose activity, negative = inhibition, hits mostly inhibitors; further: on the % scale 0 is the no-effect control and ±100 the full control effect; nearly all actives have a fitted effect of over 65% in size
#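 GFP signal (ex488/em500-530) from TGF-beta-stimulated HEPG2 CAGA-GFP cells, 500 pg/mL final, 18 h at 37 degrees C in DMEM plus 1% FBS, normalized to unstimulated and DMSO-stimulated controls.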
# HT1080 IDH1KD tx: toxicity to HT-1080 IDH1 knockdown cells (counter line) | 360,000 tested, 2% active | HT-1080 IDH1 knockdown viability, ATP luminescence, 48 h | Potency, µM (doses to about 46.1 µM), for inactives: at the top dose activity, negative = toxicity, most hits filed as cytotoxic;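 further: 0% = DMSO wells and -100% = cell-free medium wells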
#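 Viability of IDH1-knockdown HT-1080 fibrosarcoma cells was assessed by CellTiter-Glo after 48 h at 37 °C with titrated compound; concentration-effect curves were classified by fit quality and response size.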
# Numbers without * were called inactive; u = inconclusive; x = not tested or not shown; [ ] = remark or other dose. The call rests on the fitted dose curve; in most records, active means well fitted curve in the direction sought with a large enough effect; inconclusive means small, poorly fitted or top-dose-only effect, or another doubt; inactive means no such curve, though single readings can be large; an effect the other way counts as inactive or inconclusive. Potency means the concentration at half of the fitted maximal effect.
SMILES,DT40 TDP1 no CPT,HepG2 viability,HT1080NT lethal,DT40 TDP1 CPT,TGFb inhibitor,HT1080 IDH1KD tx
c1cc(-c2cc3c(o2)CCCC3OCCN2CCOCC2)cs1 (stereo unspecified),u,x,0%,u,x,3%
CCOc1cc(CNCc2cccs2)cc(Br)c1OC,u,-32%,-23%,u,-3%,-12%
Cc1ccc(NC(=O)CSc2cc(=O)n(C)c3ccc(Cl)cc23)c(Br)c1,u,6%,x,u,7%,x
CC1=C(c2ccc(C)c(C)c2)S(=O)(=O)N=C1N1CCC(C(=O)NCCc2ccc(Cl)cc2)CC1,7.3µM*,-41%,x,13µM*,-39%,x
CCC(=O)N1CCc2cc(Br)cc(S(=O)(=O)CCC(=O)NCCc3cccc(C)c3)c21,23µM*,-60%,x,16µM*,-1%,x
CN(C)S(=O)(=O)N1CCC(Oc2cccc(C(=O)NC3CCOC3)c2)CC1 (stereo unspecified),-15%,23%,2%,-20%,18%,13%
COc1ccc(S(=O)(=O)NCc2ccncc2)cc1OC,14µM*,-10%,6%,13µM*,-1%,-4%
Cc1noc(C)c1C(=O)N1CCC2(CCN(Cc3nccs3)CC2)CC1,-9%,x,x,2%,x,x
COC(=O)C1=C(C)N(Cc2ccccc2)C(=NCC(C)C)N[C@H]1c1ccccc1,4.1µM*,-40%,-12%,4.1µM*,u,u
COc1ccc(CCN2Cc3c(N)cccc3C2=O)cc1OC,-4%,-4%,21%,-3%,-5%,u
O=C(O)C1CCN(S(=O)(=O)c2ccc(N3CCOCC3)c([N+](=O)[O-])c2)CC1,u,-9%,-7%,-4%,0%,14%
O=C(c1ccc2c(=O)n(CCc3ccccc3)c(=O)[nH]c2c1)N1CCN(c2ccccc2)CC1,u,7%,3%,u,-4%,1%
O=C(CSc1nnc2ccccn12)NCCc1ccc(Cl)cc1,4%,-14%,-1%,5%,11%,-1%
CCCc1nc2nc(C)c(NS(=O)(=O)c3ccc(C)c(C)c3)c(=O)n2[nH]1,9%,-2%,7%,0%,-9%,-4%
Cc1ccc(C)c(N2CCN(C(=S)Nc3ccc4nc(N5CCN(C)CC5)cc(C)c4c3)CC2)c1,12µM*,10µM*,u,16µM*,u,u
Cc1onc(-c2ccccc2Cl)c1C(=O)OCC(=O)Nc1cccc(S(=O)(=O)N(C)C)c1,16µM*,-19%,u,u,-36%,-2%
Cc1cccc(N2CCN(S(=O)(=O)c3csc(C(N)=O)c3)CC2)c1C,21µM*,-34%,x,12µM*,u,x
CCOc1ccc(CCNC(=O)c2oc(=O)c3ccccc3c2-c2ccc(C)cc2)cc1OCC,u,-2%,x,u,u,x
CC(=O)N1CCCc2cc(S(=O)(=O)N3CCCC(C(=O)Nc4ccc(C)c(F)c4)C3)ccc21 (stereo unspecified),21µM*,-2%,x,u,-29%,x
CS(=O)(=O)c1ccc2nc(NC(=O)c3ccccc3Br)sc2c1,-29%,-27%,18%,-18%,-13%,-1%
CN(C)c1ccc(-c2nc3ccccn3c2Nc2ccc3c(c2)OCCO3)cc1,u,-8%,x,21µM*,x,x
O=C(Nc1ccc(S(=O)(=O)N2CCCC2)cc1)c1ccc(CN2CCOCC2)cc1,u,-6%,-26%,u,u,-15%
O=C(Nc1ccccc1Br)C1CC(=O)N(c2ccc3c4c(cccc24)CC3)C1 (stereo unspecified),21µM*,-13%,u,23µM*,-45%,u
Cc1ccc(N2CC(C(=O)Nc3ccc(C)c(S(=O)(=O)N(C)C)c3)CC2=O)cc1 (stereo unspecified),-8%,-1%,-16%,9%,-31%,-12%
O=C(/C=C/c1ccccc1[N+](=O)[O-])NCc1cccnc1,10%,28%,19%,1%,-12%,13%
SMILES,DT40 TDP1 no CPT,HepG2 viability,HT1080NT lethal,DT40 TDP1 CPT,TGFb inhibitor,HT1080 IDH1KD tx
CCC1CN(C(=O)N2CCC(C(=O)N3CCN(c4cccc(C)c4C)CC3)CC2)c2ccccc2O1 (stereo unspecified),5.8µM*,-77%,x,7.3µM*,u,x
Cc1c(CN(C)C)c2c(n1C)C(=O)c1ccc(Br)cc1-2,u,-32%,u,u,-7%,3%[9.24 µM]
C/C(=N/Nc1nc(-c2ccccc2F)nc2ccccc12)c1ccccc1O,9.2µM*,-102%,u,7.3µM*,13µM*,0%
Cc1cc(C(=O)CN2C(=O)c3cccc(N)c3C2=O)c(C)n1Cc1cccs1,21µM*,-48%,-11%,u,4%,-15%
NC(=O)c1ccc(NC(=O)COC(=O)C2CCN(S(=O)(=O)c3cccs3)CC2)cc1,-10%,-6%,7%,1%,-3%,1%
Cc1ccc(CNc2cc(C)nc3nc(-c4ccc(C)cc4)nn23)cc1,x,-4%,x,x,3%,x
Cc1ccc(CN2C(=O)c3ccccc3C2c2nnnn2C(C)C)cc1 (stereo unspecified),-27%,x,9%,-6%,x,13%
COc1ccccc1NC(=O)/C(=C/c1cccc([N+](=O)[O-])c1)c1ccccc1,9.2µM*,3%,0%,13µM*,-29%,10%
COc1ccc(/C=C/c2nc(C#N)c(N3CCCCCC3)o2)cc1OC,8.2µM*,-39%,x,12µM*,-34%,x
O=C(NCc1ccccc1)c1cc(C2CCCN(C(=O)C3CC3)C2)on1 (stereo unspecified),-10%,-5%,20%,0%,-10%,4%
CCOc1ccc(-c2cc(NC(=O)Nc3ccc(Cl)cc3)c(C(=O)OC)s2)cc1,21µM*,-1%,x,u,-5%,x
O=CNc1cc(-c2ccc(C(=O)NC3CC3)cc2)cn2c(-c3ccc(F)c(Cl)c3)cnc12,13µM*,-20%,u,18µM*,u,u
O=C(NC1CCCCC1)c1cc(C2CC2)nn1-c1ccccc1,16µM*,-18%,4%[9.24 µM],16µM*,14%,8%

# Source: PubChem
